# From the supplement of paper PMC4206467
# Tested on: Perkinsus marinus PRA240
# Test: ATP content (proliferation) relative to DMSO control; higher = more parasite growth (less inhibition)
# Settings: 20 µM; 4 days
# Procedure: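 Perkinsus marinus PRA240 trophozoites (2-5x10^6 cells/ml, 100 µl, 96-well) were exposed once to MMV Malaria Box compounds at 20 µM (0.1% DMSO) in triplicate. ATP content (ATPlite bioluminescence) was read at day 4 post-exposure and normalised to DMSO + cells control wells (100% activity). Compounds were identified by joining plate and well to the Malaria Box list.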
row,SMILES,ATP content [%]
1,O=C(NC1CCCCC1)C(c1cccs1)N(CCc1ccccc1)C(=O)c1ccco1 (stereo not given),101
2,C=CCc1c(C)nc2ccccc2c1O,48
3,O=C(NCc1ccco1)C1CCN(S(=O)(=O)c2ccc(Br)cc2)CC1,147
4,COc1cccc(Cn2c(Oc3ccccc3)nc3c2c(=O)n(C)c(=O)n3C)c1,106
5,CCCCCCC(O)(c1ccc(F)cc1)C(CN1CCOCC1)c1ccccc1 (stereo not given),127
6,CCOc1ccc(CN2CCN(CC(O)COc3ccc(OCC(O)CN4CCN(Cc5ccc(OCC)cc5)CC4)cc3)CC2)cc1 (stereo not given),137
7,O=C(c1ccccc1F)N(Cc1ccc(Cl)cc1)c1ccccn1,59
8,N=c1n(CCN2CCCCC2)c2ccccc2n1CC(=O)c1ccc(Cl)c(Cl)c1,111
9,CCOC(=O)c1c(C)n(-c2ccccc2)c2ccc(OC(=O)c3cc(OC)c(OC)c(OC)c3)cc12,141
10,O=C(Nc1ccc(-c2nc3cc4ccccc4cc3[nH]2)cc1)c1cccc(Br)c1,124
11,CN1CCN(c2ncnc3c2[nH]c2ccc(Cl)cc23)CC1,111
12,CC(C)(C)c1ccc2c(c1)CN(Cc1ccc(Cl)cc1)CO2,107
13,O=C(CCc1ccccc1)c1ccccc1OCC(O)CN1CCCCC1 (stereo not given),62.3
14,Cc1ccc(-c2cc(C(=O)Nc3ccc(S(=O)(=O)N4CCCCC4)cc3)[nH]n2)c(O)c1,104
15,CCOC(=O)C1=CN(C)C=C(C(=O)OCC)C1c1cc(Br)c(OCC)c(OC)c1,121
16,O=C(Nc1ccccc1O)c1ccc(-c2ccc(Cl)cc2Cl)o1,82.5
17,COCCn1c(C)nc2ccccc2c1=O,130
18,O=c1nc(C=Cc2ccc(Br)cc2)oc2ccccc12,11.1
19,COc1ccccc1CNC(=O)C1c2ccccc2C(=O)N(CC(C)C)C1c1cccs1 (stereo not given),111
20,O=C(NCc1ccco1)C1CCN(S(=O)(=O)c2ccc(Cl)cc2)CC1,89.8

row,SMILES,ATP content [%]
1,O=C(Nc1ccc(Cl)c(Cl)c1)Nc1ccc(Cl)c(Cl)c1,91.6
2,O=C1c2ccccc2-c2nnc(-c3ccc(Br)cc3)cc21,67.7
3,Cc1ccc(C)c(-c2csc(Nc3ccc(C)c(C)c3)n2)c1,93.6
4,CCOc1ccc2nc(C)cc(Nc3ccc(Br)cc3)c2c1,3.75
5,COc1ccc(C2NCCc3c2[nH]c2ccccc32)cc1CN1CCN(c2ccc(F)cc2)CC1 (stereo not given),171
6,c1ccc(-c2ccc(-c3nc4ccccc4[nH]3)cc2)cc1,16.5
7,COc1ccc(C(=O)Nc2ccc(Cl)cc2C(=O)Nc2ccncc2)cc1,106
8,Brc1ccc(Nc2nc3ccccc3nc2Nc2ccc(Br)cc2)cc1,18.3
9,COc1ccc(N2CCN(C(CNC(=O)CC(C)(C)C)c3ccc4c(c3)OCO4)CC2)cc1 (stereo not given),211
10,CCN(CC)CCCNc1ccnc2cc3ccccc3cc12,139
11,CCOc1cc(Cl)c(C(C)NC(=O)c2cccc(OC)c2)cc1OCC (stereo not given),85.3
12,COc1ccc(C(=O)C2CC2c2ccc(Cl)cc2)cc1 (stereo not given),199
13,O=C(NCCCN1CCC(N2CCCCC2)CC1)C1=Cc2cc(Br)ccc2OC1,224
14,CCN(CC)S(=O)(=O)c1ccc(-c2csc(Nc3ccc(C)c(C)c3)n2)cc1,142
15,O=c1cc(NC2CCN(CCCc3ccccc3)CC2)c2cc(Cl)ccc2o1,167
16,CCOC(=O)c1cnc2ccc(Cl)cc2c1NCCCN(C)C,147
17,COc1ccc(-c2nonc2NC(=O)c2cccc(Cl)c2)cc1OC,135
18,Oc1ccccc1CN1CCN(C(c2ccccc2)c2ccccc2)CC1,128
19,Cc1cc(Nc2cccc(F)c2)nc(NCc2ccccc2)n1,94.7
20,CCOc1ccccc1CNC(=O)C1c2ccccc2C(=O)N(CC(C)C)C1c1cccs1 (stereo not given),78.8
